Among all 360,000 compounds or so, about 350 (0.097%) were called active. Cut-off read from the data, not from the text of the source: active = inhibition above about 16% (passing the limit was not always enough); inconclusive = no clear call, values can overlap the other calls; inactive = below that. The entries come from a sample that favours actives as a whole.
Tested on: UDP-N-acetylbacillosamine N-acetyltransferase PglD (Campylobacter jejuni)
Experiment: blockers of PglD enzyme activity – biochemical, DTNB colorimetric, single point, primary screen (AID 602405)
Conditions: purified PglD enzyme, DTNB colorimetric CoA detection; at 12.5 µM; active compounds read high

inhibition, active:
CC(NC(=O)c1ccc(Cl)cc1)C(=O)N1CCCCC1 (stereo not given) 24%
Cc1ccc(NC(=O)CNCc2ccccn2)cc1S(=O)(=O)N(C)C 20.4%
CC(=O)Nc1ccc(OC(=O)COc2ccc(Br)cc2)cc1 83.3%
C=CC1=C(C(=O)O)N2C(=O)[C@@H](NC(=O)/C(=N/OCC(=O)O)c3csc(N)n3)[C@H]2SC1 71%
CC(C)(C)c1ccc(CN2C(=O)c3ccccc3S2(=O)=O)cc1 41.7%
CCOc1ccc(OCc2ccc(C(=O)N(C)c3ccccc3)o2)cc1 27.6%
C=CCOC(=O)C1=C(C)NC(SCC(=O)OCC)=C(C#N)C1c1ccc(C)cc1 (stereo not given) 25.9%

inhibition, inactive:
COc1ccc(CNC(=O)C2CCN(C(=O)c3ccccc3)CC2)cc1 -3.01%
CCCOc1ccc(F)cc1-c1cc(C(=O)NCc2ccc(F)cc2)[nH]n1 4.69%
CCCN1C[C@@H](C)[C@@H](OC)CN(C)C(=O)c2ccc(NS(C)(=O)=O)cc2OC[C@@H]1C 0.769%
C[C@@H]1CN([C@H](C)CO)S(=O)(=O)c2ccc(C#Cc3ccccc3F)cc2O[C@@H]1CN(C)C(=O)c1ccc2c(c1)OCO2 -1.88%
C[C@@H]1CCCCO[C@@H](CN(C)Cc2ccc(C(=O)O)cc2)[C@H](C)CN([C@H](C)CO)C(=O)c2cc(NC(=O)Nc3ccc(F)cc3)ccc2O1 0.576%
O=C(NCCS(=O)(=O)NCc1ccc(Cl)cc1)c1ccccc1 0.839%
C=CC1=C(C(=O)O)N2C(=O)[C@@H](NC(=O)/C(=N\OCC(=O)O)c3csc(N)n3)[C@H]2SC1 -2.51%
O=C(Nc1ccccc1F)N1C[C@H]2[C@@H](c3ccccc31)[C@@H](CO)N2C(=O)Cc1cccnc1 5.55%
CC(C)CC#Cc1ccc2c(c1)O[C@H](CN(C)C(=O)CC1CC1)[C@@H](C)CN([C@@H](C)CO)S2(=O)=O 0.792%
C[C@H]1CCCCO[C@@H](CN(C)C(=O)Nc2cccc3ccccc23)[C@@H](C)CN([C@@H](C)CO)C(=O)c2cc(NS(=O)(=O)c3ccc(Cl)cc3)ccc2O1 19.9%
COCC#Cc1cnc2c(c1)C(=O)N([C@@H](C)CO)C[C@@H](C)[C@H](CN(C)C(=O)C1CCOCC1)O2 4.25%
C[C@@H]1CCCCO[C@@H](CN(C)C(=O)Cc2ccccc2)[C@@H](C)CN([C@@H](C)CO)C(=O)c2cc(NC(=O)c3ccccc3)ccc2O1 -0.412%
Cc1ccc(S(=O)(=O)N(C)C[C@H]2Oc3c(NC(=O)c4ccc(-c5nccs5)cc4)cccc3C(=O)N([C@H](C)CO)C[C@H]2C)cc1 -3.77%
C[C@@H]1CN([C@H](C)CO)S(=O)(=O)c2ccc(/C=C/c3ccccc3)cc2O[C@@H]1CN(C)C(=O)Nc1ccc(F)cc1 4.65%
C[C@@H]1CN([C@H](C)CO)S(=O)(=O)c2ccc(C#CCN(C)C)cc2O[C@@H]1CN(C)C(=O)C1CCCCC1 -0.634%
COc1ccc(CN(C)C[C@@H]2OCCCC[C@H](C)Oc3ccc(NS(C)(=O)=O)cc3C(=O)N([C@@H](C)CO)C[C@H]2C)cc1 -1.59%
CC(C)NC(=O)Nc1ccc2c(c1)C(=O)N([C@H](C)CO)C[C@@H](C)[C@@H](CN(C)S(=O)(=O)c1cccs1)OCCCC[C@@H](C)O2 -0.385%
CCCC(=O)Nc1ccc(C(=O)NCCCn2ccnc2)cc1 -0.628%
C[C@@H]1CN([C@@H](C)CO)C(=O)c2cc(NC(=O)CCCN(C)C)ccc2O[C@@H](C)CCCCO[C@H]1CN(C)Cc1ccc2c(c1)OCO2 -1.38%
CC(C)CNS(=O)(=O)c1ccc(CCC(=O)NCc2ccc(Cl)cc2)cc1 0.729%
COc1ccccc1-c1cnc2c(c1)C(=O)N([C@@H](C)CO)C[C@@H](C)[C@H](CN(C)Cc1cccnc1)O2 1.03%
COc1cccc(S(=O)(=O)N2CCCCN3[C@H](CO)[C@H](c4ccc(-c5ccncc5)cc4)[C@H]3C2)c1 2.87%
O=C(C[C@@H]1CC[C@@H](NC(=O)C2CC2)[C@H](CO)O1)NCc1ccncc1 -0.635%
COc1cccc(-c2ccc3c(c2)O[C@H](CN(C)Cc2ccncc2)[C@H](C)CN([C@H](C)CO)S3(=O)=O)c1 -0.814%
C[C@@H]1CN([C@@H](C)CO)C(=O)c2cc(NS(C)(=O)=O)ccc2O[C@@H](C)CCCCO[C@@H]1CN(C)C(=O)c1ccccc1 2.15%
CCC(=O)N1C[C@@H](C)[C@H](OC)CN(C)C(=O)c2ccc(NC(=O)NC(C)C)cc2OC[C@H]1C -4.33%
C[C@H]1CN([C@@H](C)CO)C(=O)c2cc(-c3cccc(F)c3)cnc2O[C@@H]1CN(C)Cc1cncnc1 4.73%
Cc1noc(C)c1S(=O)(=O)N(C)C[C@H]1Oc2ccc(NC(=O)Cc3ccccc3)cc2CC(=O)N([C@@H](C)CO)C[C@H]1C 2.8%
O=C(C[C@H]1CC[C@H](NC(=O)Nc2ccc(C(F)(F)F)cc2)[C@H](CO)O1)NCCN1CCCC1 -2.91%
CCCNC(=O)N1C[C@@H](O)COC[C@@H]2O[C@@H](CC(=O)O)CC[C@H]21 -1.59%
C[C@@H]1CN([C@H](C)CO)C(=O)c2cc(C#Cc3ccccn3)cnc2O[C@H]1CN(C)CC1CCOCC1 14.4%
COc1ccc(S(=O)(=O)N[C@@H]2CC[C@H](CC(=O)N3CCc4ccccc4C3)O[C@H]2CO)cc1 -0.563%
C[C@@H]1CN([C@@H](C)CO)C(=O)c2cc(N(C)C)ccc2O[C@@H](C)CCCCO[C@H]1CN(C)C(=O)CCCN(C)C 2.35%
C[C@H](CO)N1C[C@H](C)[C@H](CN(C)S(=O)(=O)c2cn(C)cn2)OCCCC[C@H](C)Oc2ccc(N(C)C)cc2C1=O -2.91%
CN(C)Cc1cn(CC[C@H]2CC[C@H](NC(=O)Nc3ccccc3F)[C@@H](CO)O2)nn1 -0.499%
CO[C@@H]1CN(C)C(=O)c2cc(NC(=O)NC3CCCCC3)ccc2OC[C@H](C)N(CC2CCOCC2)C[C@H]1C -1.39%
C[C@@H]1CN([C@H](C)CO)S(=O)(=O)c2ccc(C#CCC3CCCC3)cc2O[C@H]1CN(C)Cc1ccc(C(=O)O)cc1 6.4%
C/C=C/c1ccc2c(c1)O[C@@H](CN(C)C(=O)C1CCOCC1)[C@H](C)CN([C@H](C)CO)S2(=O)=O -2.4%
CCCNC(=O)N(C)C[C@@H]1Oc2cc(-c3ccccc3)ccc2S(=O)(=O)N([C@H](C)CO)C[C@H]1C 3.76%
OC[C@@H]1Nc2ccc(-c3ccc(F)cc3)cc2[C@@H]2[C@H]1CCN2Cc1ccc(F)cc1 0.0285%
OC[C@@H]1Nc2ccc(-c3cccc(F)c3)cc2[C@H]2[C@@H]1CCN2Cc1ccncc1 -3.81%
COc1ccc(S(=O)(=O)NC(C)C(=O)N2CCCCCC2)cc1 (stereo not given) 2.86%
CCC(=O)N1[C@@H](CO)[C@@H]2c3ccccc3N(C(=O)c3ccccc3F)C[C@@H]21 -0.466%
O=C(NCC[C@@H]1CC[C@@H](NC(=O)Nc2cc(F)ccc2F)[C@H](CO)O1)Nc1ccc(Cl)cc1 0.614%
CCC(=O)Nc1ccc2c(c1)C(=O)N(C)C[C@@H](OC)[C@@H](C)CN(Cc1ccccc1OC)[C@H](C)CO2 0.2%
C[C@H](CO)N1C[C@H](C)[C@H](CN(C)C(=O)Nc2ccc(C(F)(F)F)cc2)Oc2ccc(N(C)C)cc2CC1=O 1.24%
C[C@H](O)C#Cc1ccc2c(c1)O[C@@H](CN(C)C(=O)C1CCCCC1)[C@H](C)CN([C@@H](C)CO)S2(=O)=O -1%
CCCC#Cc1cnc2c(c1)C(=O)N([C@H](C)CO)C[C@H](C)[C@H](CN(C)C(=O)Cc1ccncc1)O2 0.18%
Cc1noc(C)c1S(=O)(=O)Nc1ccc2c(c1)C(=O)N([C@@H](C)CO)C[C@@H](C)[C@H](CN(C)Cc1ccc(-c3ccccc3)cc1)O2 -0.726%
Cc1noc(C)c1NC(=O)N(C)C[C@H]1Oc2c(NS(=O)(=O)c3cccs3)cccc2C(=O)N([C@@H](C)CO)C[C@@H]1C 0.536%
OC[C@H]1[C@@H](c2ccc(/C=C/c3ccccc3)cc2)[C@H]2CN(Cc3cccnc3)CCCCN21 -0.638%
CCOc1ccc(NC(=O)CCNC(=O)c2ccc(Br)cc2)cc1 1.93%
O=C(NCCc1ccc(Cl)cc1)C1CCCN1C(=O)NCc1ccccc1 (stereo not given) 1.86%
CNC(=O)C[C@@H]1CC[C@@H]2[C@H](COC[C@@H](O)CN2S(=O)(=O)c2ccccc2Cl)O1 1.56%
COc1cccc(C(=O)Nc2ccc3c(c2)C(=O)N(C)[C@H]2CC[C@H](CC(=O)N[C@@H](C)c4ccccc4)O[C@H]2CO3)c1 0.936%
C[C@H]1CN([C@@H](C)CO)C(=O)c2cc(NC(=O)Cn3cnnn3)ccc2O[C@H]1CN(C)S(C)(=O)=O -4.84%
CO[C@H]1CN(C)C(=O)c2ccc(NC(=O)c3cnccn3)cc2OC[C@@H](C)N(C(C)=O)C[C@H]1C -1.18%
C/C=C/c1ccc2c(c1)O[C@H](CN(C)C(C)=O)[C@H](C)CN([C@H](C)CO)S2(=O)=O -0.698%
COc1ccc(NC(=O)CN(C)C(=O)c2ccc(COc3ccccc3)o2)cc1 -2.65%
C[C@@H]1CN([C@@H](C)CO)C(=O)c2cc(C#CCN(C)C)cnc2O[C@@H]1CN(C)Cc1ccccn1 3.09%
CO[C@@H]1CN(C)C(=O)c2ccc(NC(=O)c3ccc(F)cc3)cc2OC[C@H](C)N(C(=O)c2ccc(F)cc2)C[C@@H]1C -1.94%
O=C(CC1CC1)Nc1ccc2c(c1)[C@@H]1C[C@@H](CC(=O)NC3CCCCC3)O[C@@H](CO)[C@@H]1O2 0.63%

From PubChem BioAssay AID602405 (Broad Institute, 2012)
